CYP2C9 inh: blockers of cytochrome P450 2C9 activity – biochemical, luminescence, ADME assay, primary screen. 96,000 tested, 20% active. P11712. inhibition, % at 5 µM. CYP2C9 Supersomes, luciferin-H conversion;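 active = blocking of liver enzyme CYP2C9 beyond about 50% at 5 µM, limit read from the data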
Target sequence (P11712 whole entry, looked up): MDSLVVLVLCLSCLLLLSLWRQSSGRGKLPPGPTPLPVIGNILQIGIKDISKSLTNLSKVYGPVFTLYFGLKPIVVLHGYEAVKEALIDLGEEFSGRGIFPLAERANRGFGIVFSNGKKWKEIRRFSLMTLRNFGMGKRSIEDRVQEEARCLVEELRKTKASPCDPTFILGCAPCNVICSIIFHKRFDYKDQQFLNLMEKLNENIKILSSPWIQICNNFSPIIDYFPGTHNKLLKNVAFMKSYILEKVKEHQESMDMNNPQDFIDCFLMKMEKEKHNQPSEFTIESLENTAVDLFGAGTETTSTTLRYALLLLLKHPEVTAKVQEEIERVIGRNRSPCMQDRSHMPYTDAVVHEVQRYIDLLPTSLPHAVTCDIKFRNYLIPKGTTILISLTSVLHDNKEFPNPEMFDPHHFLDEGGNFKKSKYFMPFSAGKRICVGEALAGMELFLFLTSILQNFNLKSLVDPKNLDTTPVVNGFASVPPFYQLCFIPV
CYP2C19 activ: human CYP2C19 activators, primary screen, biochemical, luminescence | Cytochrome P450 2C19 (Homo sapiens), P33261 | recombinant CYP2C19, luciferin-H EGE luminescence; active compounds read high; 0 = fully inhibited enzyme, 1 = untreated enzyme | activation factor at 5 µM | 96,000 tested, under 10 active;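 active = activation factor of at least 2 at 5 µM in the primary screen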;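 note: 0 = wells with 2.5 mM tranylcypromine and 1 = vehicle-only wells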
CYP2C19 inhib: blockers of cytochrome P450 2C19 activity – biochemical, luminescence, ADME assay, primary screen. 96,000 tested, 21% active. inhibition, % at 5 µM. CYP2C19 Supersomes, luciferin-H EGE luminescence, 30 min. P33261;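 active = CYP2C19 inhibition above a set limit at 5 µM in the primary screen, cut at about 50% in these data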;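 note: plate controls were negative control wells for no effect and 2.5 mM tranylcypromine positive control for full effect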
Cav3 T inh: Cav3.2 calcium influx blockers – cell-based, Fluo-4 calcium fluorescence, FDSS, MLSMR library, primary screen; Cav3.2-expressing cells; active compounds read low; B-score at 10 µM; 100,000 tested, 4% active; AID 449739, 2010;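 active = single-dose well whose peak fluorescence ratio is a statistical outlier from its plate by either plate-standardised score or position-corrected B-score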
CYP2C9 activ: human CYP2C9 activators, primary screen, biochemical, luminescence; Cytochrome P450 2C9 (Homo sapiens), P11712; recombinant CYP2C9, luciferin-H conversion; active compounds read high; factor 1 = untreated enzyme, 0 = blocked; activation factor at 5 µM; 96,000 tested, 1.4% active; AID 1024, 2008;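 active = activation factor of 2 or more for CYP2C9 at a 5 µM dose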;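 note: 0 = sulfaphenazole-blocked wells and 1 = vehicle-only wells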
* hit, by the source's call; nt = no result given. Shown are actives, neighbours in structure and some others; about 27% of the full set was active somewhere.

SMILES	CYP2C9 inh	CYP2C19 activ	CYP2C19 inhib	Cav3 T inh	CYP2C9 activ
CCOc1cc(C(=O)N2CCOCC2)ccc1OCc1ccccc1	6	1	-3	-0.31	0.9
COc1cc(OC)cc(C(=O)Nn2c(C)nc3ccccc3c2=O)c1	53*	0.6	36	-1.3	0.5
CC(C)c1onc(C(=O)N2CCN(Cc3ccccc3)CC2)c1[N+](=O)[O-]	nt	nt	nt	0.037	nt
COc1ccccc1N1CCN(C(=O)c2cc(-c3ccco3)on2)CC1	76*	0.1	92*	-0.79	0.2
Cc1ccc(CNC(=O)CCc2nc3ccccc3c(=O)[nH]2)cc1	6	1	-2	-0.51	0.9
Cn1c(SCC(=O)N2CCOCC2)nc2sc3c(c2c1=O)CCCC3	88*	0.4	60*	1.2	0.1
NC1=NC(c2ccc(Cl)cc2)n2c(nc3ccccc32)N1 (configuration not stated)	10	0.1	88*	-0.89	0.9
C#CCNC(=O)/C=C/c1ccc(OC)cc1	nt	nt	nt	0.26	nt
CC(=O)c1ccc2c(c1)Nc1ccccc1S2	57*	0.9	12	nt	0.4
NC(=O)CCN(Cc1ccccc1)S(=O)(=O)c1ccccc1	14	0.5	48	0.22	0.9
O=S(=O)(c1cccc2cccnc12)N1CCOCC1	-301	0.6	39	-0.015	4*
Oc1ccc(N2CCN(C(c3cccnc3)c3nnnn3Cc3ccccc3)CC2)cc1 (configuration not stated)	57*	0.5	52*	0.44	0.4
Brc1ccc(Oc2ncc(CN3CCOCC3)s2)cc1	20	0.2	80*	-0.15	0.8
CCCCN(Cc1ccccc1)S(=O)(=O)c1ccc2[nH]c(=O)oc2c1	16	0.2	76*	-1.1	0.8
COc1ccccc1-c1noc(CCC(=O)Nc2cccc(C(F)(F)F)c2)n1	nt	nt	nt	-7.6*	nt
CC(=O)C1C(=O)C=C(c2ccco2)CC1c1ccccc1 (configuration not stated)	42	0.9	5	-0.22	0.6
CCN(C(=O)CSc1nnc(-c2ccccc2Cl)n1C1CCCC1)C1CCS(=O)(=O)C1 (configuration not stated)	79*	1	2	0.73	0.2
C=CCOc1ccc(C2C(C#N)=C(N)N(Nc3ccccc3)C3=C2C(=O)CCC3)cc1OC (configuration not stated)	70*	0.9	14	-0.92	0.3
CCN(CC(=O)NC(=O)NC1CCCCC1)Cc1nc2ccccc2c(=O)[nH]1	33	0.7	27	-0.2	0.7
O=C(NCCc1ccccc1)c1cnc2ccccn2c1=O	21	0.5	55*	1.1	0.8
COCCNc1nc(-c2cc(-c3ccc(Cl)cc3)on2)cc(C(C)C)n1	nt	nt	nt	0.68	nt
O=C(Cn1cncn1)NCc1cccc2ccccc12	3	0.6	37	0.91	1
Cc1ccc(CNc2ncc(-c3ccc4c(c3)OCO4)n2C)cc1	74*	0.3	69*	-2.9	0.3
CCN(CC)S(=O)(=O)c1ccc(Oc2ccc(S(=O)(=O)N(CC)CC)cc2)cc1	87*	0.3	67*	-1.2	0.1
O=C(O)C1CSC(CCc2ccccc2)N1 (configuration not stated)	-7	0.9	9	-1	1.1
SMILES	CYP2C9 inh	CYP2C19 activ	CYP2C19 inhib	Cav3 T inh	CYP2C9 activ
COc1ccc(OC)c(C2SCCN2S(C)(=O)=O)c1 (configuration not stated)	0	0.9	7	-2.4	1
O=C(COC(=O)c1cccc(S(=O)(=O)N2CCc3ccccc3C2)c1)NCc1ccco1	42	0.7	28	nt	0.6
Cc1cccc(N=C(N2CCOCC2)P(=O)(N2CCOCC2)N2CCOCC2)c1	19	1	-3	1.4	0.8
C=CCn1c(NCc2ccc3c(c2)OCO3)nc2ccccc21	73*	0.1	95*	-2	0.3
O=C(Nc1ccccc1C(=O)N1CCN(Cc2ccccc2)CC1)c1ccccn1	67*	0.1	85*	2	0.3
COc1cc(OC)cc(-c2nnc(SCC(=O)N3CCCc4ccccc43)o2)c1	20	0.1	92*	-4.3*	0.8
CCc1ccc(S(=O)(=O)NCc2csc(-c3cccnc3)n2)s1	nt	nt	nt	-0.03	nt
c1ccc2c(c1)CC1(CCCC1)n1nnnc1-2	-4	0.7	29	0.35	1
O=C(NC1CCCCC1)C(c1ccccc1)N(Cc1ccc2c(c1)OCO2)C(=O)c1cnsn1 (configuration not stated)	nt	nt	nt	-7.5*	nt
Cc1ccccc1Nc1nc(-c2sc(NC(=O)c3cccc(Cl)c3)nc2C)cs1	32	0.6	40	1.2	0.7
C/C(=N\O)c1ccc2c3c([nH]c2c1)CCCC3	2	0.7	31	-1	1
Cc1ccc(NC(=O)CN(c2ccccc2)S(=O)(=O)N(C)C)cc1C	nt	nt	nt	-3.6*	nt
COC(=O)C1=C(C(=O)OC)[C@@H]2N(C)c3ccc(OC)cc3[C@@]23C[C@@H](C(=O)OC)N(C(=O)NC2CCCCC2)C3=N1	nt	nt	nt	0.46	nt
Cc1cc(C)n(-c2ccc(C(=O)N3CCc4ccccc43)cc2)n1	-103	0.6	41	0.98	2*
COc1ccc(Cl)cc1N/C(N)=N/c1nc(CSc2ccc(C)cc2)cc(=O)[nH]1	76*	0.5	52*	-3	0.2
O=c1oc2ccccc2cc1-c1nnc(NCc2ccco2)s1	-17	0.9	5	0.51	1.2
CC(NC(=O)c1ccco1)C(=O)OCc1cccc(Cl)c1 (configuration not stated)	4	0.5	45	0.55	1
CC1(C)CC(=O)C(C2(O)C(=O)N(Cc3ccccc3)c3ccccc32)CO1 (configuration not stated)	35	0.4	63*	0.36	0.7
CCCC(=O)NC(c1ccco1)c1c(O)ccc2ccccc12 (configuration not stated)	90*	0	97*	-1.3	0.1
CCn1c(SCC(=O)NC2CCCCC2)nc2c(c1=O)SC(C)C2 (configuration not stated)	-4	0.9	10	nt	1
CCC(OC(=O)c1cccs1)C(=O)NCc1ccco1 (configuration not stated)	44	0.2	83*	0.021	0.6
Cc1ccc(S(=O)(=O)C2(C(=O)N3CCCCC3C)CC2)cc1 (configuration not stated)	7	0.3	72*	-0.24	0.9
CN(C)c1nc(N2CCN(c3ccc(F)cc3)CC2)c(C#N)c(=O)o1	-119	0.2	82*	nt	2.2*
CN(C)C(=O)N1CCCC(C(=O)NCCc2ccccc2)C1 (configuration not stated)	9	0.8	22	0.51	0.9
O=C(Nc1nc(=O)n(C(=O)C2CC2)s1)c1ccccc1	80*	1	-3	0.031	0.2
CCOC(=O)/C(C#N)=C\N(C)C	-2	1.1	-11	nt	1
Cc1ccc(Cl)cc1Nc1nc(-c2sc(NC(=O)c3ccco3)nc2C)cs1	57*	0.8	16	0.3	0.4
COc1ccc(NC(=O)c2sc(SCc3ccccc3)nc2N)cc1	12	1	0	-0.69	0.9
CN(C)S(=O)(=O)c1ccc(NC(=O)N2CCN(c3ccccc3Cl)CC2)cc1	-5	1	-1	0.33	1
